PubChem BioAssay AID1508601 (ICCB-Longwood Screening Facility, Harvard Medical School, 2020)
About 85 (1%) of roughly 5,700 compounds were called active. Rule as the data show it: active = p53-positive nuclei above about 36% (passing the limit was not always enough); inactive = the rest. The full list was thinned out, with actives kept by preference.

Key:
[1] = nuclear p53 accumulation, HPV+ cells – imaging, p53-positive nuclei imaging, 24 h, 48 h (AID 1508601); settings: 24/48 h
[2] = biological target: Cellular tumor antigen p53 (Homo sapiens) (UniProt P04637); test: as above; settings: 24/48 h, stronger effect = higher value
[3] = measured here: cell number at 24 h, concentration not given here
[4] = measured here: cell number at 48 h, concentration not given here
[5] = measured here: p53 positive nuclei at 24 h, concentration not given here
[6] = measured here: cell number at 24 h, Library stock concentration: 80 uM
[7] = measured here: cell number at 24 h, Library stock concentration: 400 uM
[8] = measured here: cell number at 24 h, Library stock concentration: 2 mM
[9] = measured here: cell number at 24 h, Library stock concentration: 10 mM
[10] = measured here: cell number at 48 h, Library stock concentration: 80 uM
[11] = measured here: cell number at 48 h, Library stock concentration: 400 uM
[12] = measured here: cell number at 48 h, Library stock concentration: 2 mM
[13] = measured here: cell number at 48 h, Library stock concentration: 10 mM
[14] = Library stock concentration: 80 uM
[15] = Library stock concentration: 400 uM
[16] = Library stock concentration: 2 mM
[17] = Library stock concentration: 10 mM
[18] = measured here: p53 positive nuclei at 24 h, Library stock concentration: 80 uM
[19] = measured here: p53 positive nuclei at 24 h, Library stock concentration: 400 uM
[20] = measured here: p53 positive nuclei at 24 h, Library stock concentration: 2 mM
[21] = measured here: p53 positive nuclei at 24 h, Library stock concentration: 10 mM
[22] = measured here: cell number at 24 h, Library stock concentration: 3.33 mM
[23] = measured here: cell number at 48 h, Library stock concentration: 3.33 mM
[24] = Library stock concentration: 3.33 mM
[25] = measured here: p53 positive nuclei at 24 h, Library stock concentration: 3.33 mM

Sequence of Cellular tumor antigen p53 (Homo sapiens) (P04637 whole entry, looked up): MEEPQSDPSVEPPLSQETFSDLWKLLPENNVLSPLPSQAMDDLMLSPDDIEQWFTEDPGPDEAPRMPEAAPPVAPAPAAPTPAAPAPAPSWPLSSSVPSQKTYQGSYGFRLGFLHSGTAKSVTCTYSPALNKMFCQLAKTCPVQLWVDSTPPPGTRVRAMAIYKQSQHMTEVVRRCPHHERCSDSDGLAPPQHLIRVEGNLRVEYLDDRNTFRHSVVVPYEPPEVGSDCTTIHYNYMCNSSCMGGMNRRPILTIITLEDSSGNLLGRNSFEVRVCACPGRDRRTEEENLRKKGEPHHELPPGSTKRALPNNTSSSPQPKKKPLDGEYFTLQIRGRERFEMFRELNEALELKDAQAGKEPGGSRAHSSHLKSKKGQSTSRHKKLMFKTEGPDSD

COc1cccc2ccc(-c3ccc(C(=O)N(C)C)cc3)nc12
nuclei count, normalised [1, 3]: 97.5%
nuclei count, normalised [1, 4]: 101%
p53-positive nuclei, normalised ([2]; concentration not given here): 0.00257% (inactive)
p53-positive nuclei, normalised [2, 5]: 0.1%

c1ccc(C(OC2CCN(CCCc3nn[nH]n3)CC2)c2ccccc2)cc1
nuclei count, normalised [1, 3]: 101%
nuclei count, normalised [1, 4]: 102%
p53-positive nuclei, normalised ([2]; concentration not given here): 0.0542% (inactive)
p53-positive nuclei, normalised [2, 5]: 0.308%

CCC(=O)N1CCN(c2ccc(-n3c(=O)ccc4cnc5ccc(-c6cnc7ccccc7c6)cc5c43)cc2C(F)(F)F)CC1
nuclei count, normalised [1, 6]: 68.5%
nuclei count, normalised [1, 7]: 59.7%
nuclei count, normalised [1, 8]: 55.8%
nuclei count, normalised [1, 9]: 43.7%
nuclei count, normalised [1, 10]: 64.8%
nuclei count, normalised [1, 11]: 49%
nuclei count, normalised [1, 12]: 36.2%
nuclei count, normalised [1, 13]: 21.9%
p53-positive nuclei, normalised [2, 14]: -0.0521% (inactive)
p53-positive nuclei, normalised [2, 15]: -0.0367% (inactive)
p53-positive nuclei, normalised [2, 16]: 0.993% (inactive)
p53-positive nuclei, normalised [2, 17]: 11.8% (inactive)
p53-positive nuclei, normalised [2, 18]: 0.45%
p53-positive nuclei, normalised [2, 19]: 0.126%
p53-positive nuclei, normalised [2, 20]: 0.287%
p53-positive nuclei, normalised [2, 21]: 0.768%

COc1ccc(-c2ccc3ncc4c(c3c2)n(-c2ccc(N3CCNCC3)c(C(F)(F)F)c2)c(=O)n4C)cn1
nuclei count, normalised [1, 6]: 74.5%
nuclei count, normalised [1, 7]: 49.8%
nuclei count, normalised [1, 8]: 37.4%
nuclei count, normalised [1, 22]: 46.3%
nuclei count, normalised [1, 9]: 49.1%
nuclei count, normalised [1, 10]: 70.7%
nuclei count, normalised [1, 11]: 39.8%
nuclei count, normalised [1, 12]: 21%
nuclei count, normalised [1, 23]: 37.9%
nuclei count, normalised [1, 13]: 37.2%
p53-positive nuclei, normalised [2, 14]: 0.085% (inactive)
p53-positive nuclei, normalised [2, 15]: 22.1% (inactive)
p53-positive nuclei, normalised [2, 16]: 53.3% (active)
p53-positive nuclei, normalised [2, 24]: 2.2% (inactive)
p53-positive nuclei, normalised [2, 17]: -0.138% (inactive)
p53-positive nuclei, normalised [2, 18]: 0.126%
p53-positive nuclei, normalised [2, 19]: 1.06%
p53-positive nuclei, normalised [2, 20]: 14.2%
p53-positive nuclei, normalised [2, 25]: 3.51%
p53-positive nuclei, normalised [2, 21]: -0.0446%

COc1cc(OC)cc(-c2ccc3ncc4ccc(=O)n(-c5ccc(N6CCNCC6)c(C(F)(F)F)c5)c4c3c2)c1
nuclei count, normalised [1, 6]: 106%
nuclei count, normalised [1, 7]: 104%
nuclei count, normalised [1, 8]: 101%
nuclei count, normalised [1, 9]: 45.6%
nuclei count, normalised [1, 10]: 111%
nuclei count, normalised [1, 11]: 107%
nuclei count, normalised [1, 12]: 103%
nuclei count, normalised [1, 13]: 30.1%
p53-positive nuclei, normalised [2, 14]: 0.103% (inactive)
p53-positive nuclei, normalised [2, 15]: 0.257% (inactive)
p53-positive nuclei, normalised [2, 16]: -0.11% (inactive)
p53-positive nuclei, normalised [2, 17]: 10.5% (inactive)
p53-positive nuclei, normalised [2, 18]: -0.0535%
p53-positive nuclei, normalised [2, 19]: 0.233%
p53-positive nuclei, normalised [2, 20]: 0.0288%
p53-positive nuclei, normalised [2, 21]: 11.7%

Cc1cn(C2OC(CO)C(O)C2F)c(=O)[nH]c1=O (centres undefined)
nuclei count, normalised [1, 22]: 108%
nuclei count, normalised [1, 23]: 103%
p53-positive nuclei, normalised [2, 24]: -0.314% (inactive)
p53-positive nuclei, normalised [2, 25]: -0.356%

COC(=O)N1C(=O)[C@](c2ccccc2)(C2CCCC2)N1C(=O)OC
nuclei count, normalised [1, 6]: 90.3%
nuclei count, normalised [1, 7]: 87.6%
nuclei count, normalised [1, 8]: 93.9%
nuclei count, normalised [1, 9]: 90.1%
nuclei count, normalised [1, 10]: 91.7%
nuclei count, normalised [1, 11]: 93.5%
nuclei count, normalised [1, 12]: 99.5%
nuclei count, normalised [1, 13]: 96.9%
p53-positive nuclei, normalised [2, 14]: -0.0853% (inactive)
p53-positive nuclei, normalised [2, 15]: -0.162% (inactive)
p53-positive nuclei, normalised [2, 16]: 0.00515% (inactive)
p53-positive nuclei, normalised [2, 17]: 0.0597% (inactive)
p53-positive nuclei, normalised [2, 18]: -0.136%
p53-positive nuclei, normalised [2, 19]: -0.136%
p53-positive nuclei, normalised [2, 20]: 0.165%
p53-positive nuclei, normalised [2, 21]: 0.0248%

Cc1cc(C)c(/C=C2\C(=O)Nc3ccccc32)[nH]1
nuclei count, normalised [1, 3]: 96.2%
nuclei count, normalised [1, 4]: 102%
p53-positive nuclei, normalised ([2]; concentration not given here): 0.0559% (inactive)
p53-positive nuclei, normalised [2, 5]: 0.0506%
